Laboratory results from ChEMBL document CHEMBL1201862, “PubChem BioAssay data set” (2004).
The campaign covered roughly 400,000 compounds. About 2,100 (0.53%) were called active. Inconclusive results (about 14%) are left out. How the calls were made is not given here. Only a selection was taken, and actives are over-represented in it overall.

molecular target: Ataxin-2 (Homo sapiens) (UniProt Q99700); assay: qHTS for Inhibitors of ATXN expression.; assay type: functional
Sequence (Q99700 whole entry): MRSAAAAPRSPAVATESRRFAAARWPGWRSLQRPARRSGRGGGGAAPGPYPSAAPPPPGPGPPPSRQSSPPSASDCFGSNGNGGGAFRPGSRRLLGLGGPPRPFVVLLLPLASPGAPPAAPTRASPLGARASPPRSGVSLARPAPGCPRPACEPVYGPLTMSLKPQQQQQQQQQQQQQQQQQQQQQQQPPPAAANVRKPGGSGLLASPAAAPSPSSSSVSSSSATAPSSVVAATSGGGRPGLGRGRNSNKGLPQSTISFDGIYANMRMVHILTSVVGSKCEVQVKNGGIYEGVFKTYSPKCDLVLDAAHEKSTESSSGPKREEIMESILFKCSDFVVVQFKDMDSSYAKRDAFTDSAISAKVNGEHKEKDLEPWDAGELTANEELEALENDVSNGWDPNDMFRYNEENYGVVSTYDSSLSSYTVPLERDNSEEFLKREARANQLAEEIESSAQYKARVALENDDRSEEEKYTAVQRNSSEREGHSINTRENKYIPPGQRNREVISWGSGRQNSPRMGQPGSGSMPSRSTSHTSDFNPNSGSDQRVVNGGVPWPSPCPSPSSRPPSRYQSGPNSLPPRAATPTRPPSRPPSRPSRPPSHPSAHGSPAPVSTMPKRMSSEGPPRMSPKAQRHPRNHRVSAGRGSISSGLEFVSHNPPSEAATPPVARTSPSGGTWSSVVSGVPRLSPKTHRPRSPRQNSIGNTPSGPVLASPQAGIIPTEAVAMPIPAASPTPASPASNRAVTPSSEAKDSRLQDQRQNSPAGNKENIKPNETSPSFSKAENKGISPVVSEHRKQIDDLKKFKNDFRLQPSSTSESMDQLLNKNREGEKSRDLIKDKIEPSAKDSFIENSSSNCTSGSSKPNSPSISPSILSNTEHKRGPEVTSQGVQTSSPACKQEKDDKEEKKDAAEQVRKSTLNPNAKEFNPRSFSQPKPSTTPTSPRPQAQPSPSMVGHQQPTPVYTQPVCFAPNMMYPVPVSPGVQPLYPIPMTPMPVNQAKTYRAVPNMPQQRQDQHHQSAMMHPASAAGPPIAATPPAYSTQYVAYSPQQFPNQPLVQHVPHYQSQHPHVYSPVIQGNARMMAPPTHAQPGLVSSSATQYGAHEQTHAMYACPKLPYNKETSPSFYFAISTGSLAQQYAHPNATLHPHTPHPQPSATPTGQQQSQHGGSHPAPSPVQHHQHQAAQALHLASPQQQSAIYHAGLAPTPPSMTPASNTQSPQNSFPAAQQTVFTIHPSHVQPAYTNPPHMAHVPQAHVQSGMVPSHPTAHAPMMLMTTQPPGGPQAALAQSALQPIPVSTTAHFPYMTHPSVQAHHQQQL

| SMILES | Potency |
| --- | --- |
| COc1ccccc1C(C[N+](=O)[O-])c1c(N)n(C)c(=O)n(C)c1=O (centres undefined) | 14.1 µM (active) |
| O=S(=O)(Nc1nc2n(n1)C(c1ccc(F)cc1)C=C(c1ccc(Cl)cc1)N2)c1ccccc1 (centres undefined) | inactive |
| O=S(=O)([N-]c1nc2ccccc2nc1-[n+]1ccn(Cc2ccccc2)c1)c1ccc(Cl)cc1 | inactive |
| CC1CC(NC(=O)c2cc3c(=O)n4ccccc4nc3n2C)CC(C)(C)C1 (centres undefined) | inactive |
| c1cc(-c2sc(-c3ccncc3)c(-c3ccncc3)c2-c2ccncc2)ccn1 | inactive |
| COc1ccc(OC)c(C2CC(=O)N3CN(c4ccccc4F)CSC3=C2C#N)c1 (centres undefined) | inactive |
| CCN=c1ccc(Br)cc(C(=O)/C=C/c2ccc(Cl)cc2)c1O | 31.6 µM (active) |
| Cc1cc(C)n(CCC(=O)Nc2cccc(F)c2)n1 | inactive |
| O=C(COC(=O)Cc1c[nH]c2ccccc12)Nc1cc(S(=O)(=O)N2CCOCC2)ccc1Cl | inactive |
| CCN1CCc2c(C#N)c(N3CCOCC3)nc(NCCO)c2C1 | inactive |
| O=C(C1CCCCC1)N1C[C@@H](n2cc(-c3ccc(F)cc3)nn2)[C@H](O)C[C@@H]1c1ccc(Cl)cc1 | 22.4 µM (active) |
| CC1CCN(c2nnc(-c3ccccc3)c3ccccc23)CC1 | inactive |
| CN(CC(=O)Nc1c(Cl)cccc1Cl)C(=O)C1CC(=O)N(Cc2ccccc2)C1 (centres undefined) | inactive |
| O=C(COC(=O)c1cccc([N+](=O)[O-])c1)NNC(=O)c1cccs1 | inactive |
| C=CCC[C@@H](Cc1ccc(F)cc1)C(=O)OC[C@H](Cc1c[nH]c2ccccc12)NC(=O)[C@@H](CC=C)CC(=O)NCCO | 39.8 µM (active) |
| CN(CC(=O)Nc1ccc(Cl)cc1)CC(=O)N1CCc2ccccc21 | inactive |
| COc1ccc(C(=O)N[C@H](C(=O)NCCc2ccc3c(c2)OCCO3)C(C)C)cc1 | inactive |
| Cc1nn(C)c(C)c1CCC(=O)N1CCCC(Nc2ccc(C(C)C)cc2)C1 (centres undefined) | 39.8 µM (active) |
| Cc1ccc(O)c(C(=O)c2cc(C#N)c(=O)n(-c3nccs3)c2)c1 | inactive |
| CCOc1ccc2nc(NCCNC(=O)c3cc(OC)c(OC)c(OC)c3)c(C#N)cc2c1 | inactive |
| Cc1cc(C)c2c(N)c(C(=O)Nc3nccs3)sc2n1 | inactive |
| CCOC(=O)c1cc2c(=O)n3cccc(C)c3nc2n(Cc2ccco2)/c1=N/C(=O)c1ccccc1 | inactive |

| SMILES | Potency |
| --- | --- |
| O=C(Nc1cc(Cl)ccc1N1CCOCC1)c1cc2ccccc2o1 | inactive |
| Cc1ccc([N+](=O)[O-])cc1N/C=C1\CCCCC1=O | inactive |
| COc1ccc(-c2c(C)nn3c(N4CCOCC4)cc(C)nc23)cc1OC | inactive |
| O=C(O)c1ccc2nc(-c3ccco3)c(-c3ccco3)nc2c1 | inactive |
| Cc1ccc(-n2nc(C)c(NC(=O)CCl)c2C)cc1C | 35.5 µM (active) |
| CN(C(=O)COC(=O)c1cc(-c2ccc(Cl)s2)nc2ccccc12)C1CCS(=O)(=O)C1 (centres undefined) | inactive |
| Cc1ccc2nc(Cl)c(CNCc3ccccc3)cc2c1 | inactive |
| Brc1ccc2ncc(Br)cc2c1 | inactive |
| COc1ccc(C(=O)c2sc3nc(C)cc(-c4cccs4)c3c2N)cc1 | inactive |
| CC[C@H]1C(c2ccc(F)cc2)=NN(c2ccccc2)[C@@H]1CO | inactive |
| Cc1cc(NC(=O)CCN2CCC(C)CC2)ccc1Br | inactive |
| COc1ccc(CN2C(=O)c3cccnc3C2=O)cc1S(=O)(=O)NCc1ccc(C)o1 | inactive |
| N#Cc1nccc2ccc(OCc3ccc(Br)cc3)cc12 | inactive |
| CN(C)c1ccc(/C=C/c2nc(O)c3ccccc3n2)cc1 | inactive |
| COc1ccc(Nc2nc3c(C)cccc3cc2C#N)cc1 | inactive |
| COC(=O)NCC(c1cccnc1)N1CCN(c2ccccc2)CC1 (centres undefined) | inactive |
| CCC(=O)NC(c1ccc(OC)c(OC)c1)c1cc(Cl)c2cccnc2c1O (centres undefined) | inactive |
| COc1ccc(C(=O)Nc2ccc(S(=O)(=O)Nc3onc(C)c3C)cc2)c(OC)c1 | inactive |
| COc1cc(/C=C/C(=O)O)ccc1OS(=O)(=O)c1cc(C)ccc1C | inactive |
| CCN(CC)CCN(C(=O)CCS(=O)(=O)c1ccccc1)c1nc2c(C)cc(C)cc2s1 | 44.7 µM (active) |
| COc1ccc(C(=O)C(CN2CCCC2)c2ccccc2)cc1 (centres undefined) | 28.2 µM (active) |
| O=C(NCCCNC(=O)c1cnccn1)c1ccc(Br)cc1 | inactive |

| SMILES | Potency |
| --- | --- |
| C=CCn1cccc(/C=C/C(=O)c2ccc(C(C)(C)C)cc2)c1=S | 35.5 µM (active) |
| N#C/C(=C\c1c(Oc2ccccc2F)nc2ccccn2c1=O)C(=O)NC1CCS(=O)(=O)C1 (centres undefined) | inactive |
| COc1ccc(/C=C/C(=O)NCC(=O)N/N=C/c2cccnc2)cc1 | inactive |
| COc1ccc(/C=c2\s/c(=C/C(=O)c3ccc(C)cc3)[nH]c2=O)cc1OC | inactive |
| COCc1ccc(C(=O)Nc2ccccc2C(=O)NCc2cccnc2)cc1 | inactive |
| CC(=O)Nc1ccc(NC(=O)C(C)OC(=O)CCSc2ccccc2Cl)cc1 (centres undefined) | inactive |
| Cc1ccc(-c2ccc(/C=N\NC(=O)c3cc4c(ccc5ccccc54)o3)o2)cc1[N+](=O)[O-] | 37.7 µM (active) |
| CCCc1cc(NCCOCCO)n2c(nc3ccccc32)c1C#N | inactive |
| CCCCN=c1nc(S)n(-c2ccccc2)c(C)c1C(C)=O | 39.8 µM (active) |
| COc1cc(/C=C2\Oc3cc(O)ccc3C2=O)ccc1O | inactive |
| CC(=O)c1c(COC(=O)c2ccc(C)cc2)nc2ccccc2[n+]1[O-] | inactive |
| CCCCCc1cc(=O)oc2c(C(CCN3CCCC(C)C3)c3ccc(OC)cc3)c(OC)cc(OC)c12 (centres undefined) | 31.6 µM (active) |
| Cc1cccc(C)c1Nc1sc(C(=O)c2ccccc2)c(N)c1C(=O)Nc1ccc(F)cc1 | 28.2 µM (active) |
| Cc1c(NS(=O)(=O)c2ccc(NCCN3CCOCC3)c([N+](=O)[O-])c2)c(=O)n(-c2ccccc2)n1C | inactive |
| Nc1nnn(CC(=O)N/N=C/c2ccncc2)n1 | inactive |
| COc1cccc(-c2ccc3c(N)c(C(=O)Nc4cc(F)ccc4F)sc3n2)c1 | inactive |
| O=[N+]([O-])c1cc(S(=O)(=O)N2CCCCCC2)ccc1Cl | 42.3 µM (active) |
| O=C(CCn1nnc2ccccc21)N/N=C\Cc1ccccc1 | inactive |
| CCCCNC(=O)C1(NC(=O)Nc2ccccc2)CCCCC1 | inactive |
| CCCC(=O)NC(c1ccc(OC)cc1)c1ccc2cccnc2c1O (centres undefined) | inactive |
| O=C1CCCc2nc3c(cc21)C(O)Oc1c-3ccc2ccccc12 (centres undefined) | inactive |
| Cc1nc(N/N=C/c2ccc(Br)cc2)cc(N2CCOCC2)n1 | inactive |

| SMILES | Potency |
| --- | --- |
| CC(=O)CCC(=O)OCC(=O)c1ccc(C(F)(F)F)cc1 | inactive |
| CC(C)(C)c1ccc(OCC(=O)Nc2cccc(S(=O)(=O)NC3=NCCCCC3)c2)cc1 | inactive |
| Nc1c(N(CCC2=CCCCC2)C(=O)COc2ccc(F)cc2Cl)c(=O)[nH]c(=O)n1Cc1ccccc1 | 11.9 µM (active) |
| CCCOc1ccc(CCC(=O)N/N=C/c2ccco2)cc1 | inactive |
| CN(C)S(=O)(=O)c1ccc2oc(SCC(=O)c3c(N)n(C4CC4)c(=O)[nH]c3=O)nc2c1 | inactive |
| Cc1nn(CCCC(=O)NCc2ccc(F)cc2)c(=O)c2nccn12 | inactive |
| CN(C(=O)COC(=O)c1nc(Cl)c(Cl)c(Cl)c1Cl)C1CCS(=O)(=O)C1 (centres undefined) | 33.6 µM (active) |
| COc1ccc(NC(=O)c2ccc(NC(=O)CCS(=O)(=O)c3cccs3)cc2)cc1Cl | 39.8 µM (active) |
| Cc1ccc(NC(=O)NN2CCOCC2)cc1 | inactive |
| CCc1ccc(/C=C2\Oc3c(ccc(O)c3CN3CCN(CCO)CC3)C2=O)cc1 | inactive |
| N#Cc1c(-c2ccccc2)c(C#N)c2nc3ccccc3n2c1N | inactive |
| CN(Cc1ccccc1OCCO)CC1CCCN(CCc2ccc(Cl)cc2)C1 (centres undefined) | inactive |
| NCC12CC3CC(C1)CC(c1ccc(Br)cc1)(C3)C2 | 25.1 µM (active) |
| CCn1cc(C2N3CC4(C)CN2CC(C)(C3)C4=O)c2ccccc21 (centres undefined) | inactive |
| O=C1c2ccccc2S(=O)(=O)c2cc(N3CCC4(CC3)OCCO4)ccc21 | inactive |
| Cc1ccc(Cn2c(CN3CCC(C(=O)NCc4cccnc4)CC3)cc3ccccc32)cc1 | 35.5 µM (active) |
| CSC1=N/C(=C/c2cccnc2)C(=O)N1Cc1ccccc1 | inactive |
| CN1CCN(C(=O)CN(C2CCCCC2)S(=O)(=O)c2ccccc2)CC1 | inactive |
| CC(=O)c1ccc(OCc2cc(C(=O)N3CCC(c4ccncc4)CC3)no2)cc1 | inactive |
| CCCCc1c(-c2ccccc2)ncn1CCc1ccccc1OC | 35.5 µM (active) |
| CCN(CC)c1ccc2c(Cl)c(Br)c(=O)oc2c1 | inactive |
| CCc1cc(=O)oc2c(CNCc3ccccc3F)c(O)c(Cl)cc12 | inactive |

| SMILES | Potency |
| --- | --- |
| CC(C)CC(=O)/C=C/n1c(=S)oc2ccccc21 | 31.6 µM (active) |
| COc1cccc(CN(C)Cc2cc(=O)oc3cc(O)c(Cl)cc23)c1 | inactive |
| CCC(=O)N(CC)C1=C(O)C(=O)c2ccccc2C1=O | inactive |
| Cn1c(C(=O)N2CCc3ccccc3C2)cc2c(=O)n3ccccc3nc21 | inactive |
| CN(C)c1nc(-c2ccccc2)c2cc(Cl)ccc2n1 | inactive |
| CN(C)c1ccc(C(C[N+](=O)[O-])c2c(N)n(C)c(=O)n(C)c2=O)c(F)c1C#N (centres undefined) | 25.1 µM (active) |
| CCOC(=O)c1cnc2ccc(C)cc2c1N(C)Cc1ccccc1 | inactive |
| O=C(C1CCCO1)N1CCN(C(=O)C23CC4CC(CC(C4)C2)C3)CC1 (centres undefined) | inactive |
| CC(=O)Nc1ccc(S(=O)(=O)N2CCN(c3nc(NC4CCCC4)c4ccccc4n3)CC2)cc1 | 31.6 µM (active) |
| CCC(/C=C1\Sc2ccc(OC)cc2N1CCO)=C\c1sc2ccc(OC)cc2[n+]1CCO | 17.8 µM (active) |
| O=C(O)/C(=C\c1ccco1)NC(=O)c1ccco1 | inactive |
| O=C(COCc1cc(-c2ccco2)on1)NC1CCCCC1 | inactive |
| Cc1c(CC(=O)NCC(=O)O)c(=O)oc2cc3oc4c(c3cc12)CCCC4 | inactive |
| O=C(/C=C/c1cc(Br)ccc1O)c1ccco1 | 39.8 µM (active) |
| Cn1c(=O)c([N+](=O)[O-])c(-n2ccnc2)c2ccccc21 | 23.8 µM (active) |
| N=c1c(C(=O)NCC2CCCO2)cc2c(=O)n3ccccc3nc2n1CCCO (centres undefined) | inactive |
| CC(Sc1nc2ccccc2s1)C(=O)N(C)Cc1ccccc1 (centres undefined) | inactive |
| CC(=O)c1sc(-c2ccccc2)cc1NS(=O)(=O)c1ccccc1 | inactive |
| Cn1c(=O)c([N+](=O)[O-])c(Cl)c2ccccc21 | 29.9 µM (active) |
| CC(C)Cc1ccc(C(C)C(=O)Nc2ncccn2)cc1 (centres undefined) | inactive |
| O=C(COc1ccccc1F)Nc1ccc(Cl)c(-c2nc3ccccc3[nH]2)c1 | 39.8 µM (active) |
